Laboratory results as given in PubChem BioAssay (NCI).
The panel holds about 83,000 compounds, 20% with a hit somewhere; the sample as a whole holds those more often.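 Note: values are percent growth. 100 is the growth of untreated cells, values between 100 and 0 indicate rising inhibition; between -100 and 0 indicates cell death.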 Active and inactive are the calls of the source. Rule for the calls: active = growth percent below 10; inactive = the rest.

What was measured:
Experiment in all cases: NCI-60 one-dose screen, 48 h (100 = growth as untreated, 0 = no growth, -100 = all killed)
[1] = test system: HCT-15 colon; settings: 10 µM unless noted
[2] = test system: HT29 colon; settings: 10 µM unless noted
[3] = test system: SNB-75 CNS; settings: 10 µM unless noted
[4] = test system: SNB-19 CNS; settings: 10 µM unless noted
[5] = test system: U251 CNS; settings: 10 µM unless noted
[6] = test system: PC-3 prostate; settings: 10 µM unless noted
[7] = test system: SK-MEL-5 melanoma; settings: 10 µM unless noted
[8] = test system: UACC-62 melanoma; settings: 10 µM unless noted
[9] = test system: LOX IMVI melanoma; settings: 10 µM
[10] = test system: SK-MEL-28 melanoma; settings: 10 µM unless noted
[11] = test system: SK-MEL-2 melanoma; settings: 10 µM unless noted
[12] = test system: EKVX NSCLC; settings: 10 µM unless noted
[13] = test system: SN12C renal; settings: 10 µM unless noted
[14] = test system: UO-31 renal; settings: 10 µM unless noted
[15] = test system: TK-10 renal; settings: 10 µM unless noted
[16] = test system: ACHN renal; settings: 10 µM unless noted
[17] = test system: CCRF-CEM leukemia; settings: 10 µM unless noted
[18] = test system: MOLT-4 leukemia; settings: 10 µM unless noted
[19] = test system: CAKI-1 renal; settings: 10 µM unless noted
[20] = test system: A498 renal; settings: 10 µM unless noted

Measured: growth

COC(=O)c1cc([N+](=O)[O-])cc([N+](=O)[O-])c1Cl
active: [1] -4.09% | [2] -85.2% | [5] 9.52% | [15] -41.3%
inactive: [3] 90.4% | [4] 104% | [6] 97% | [7] 107% | [8] 90.6% | [9] 57.7% | [10] 108% | [11] 87.4% | [12] 98.1% | [13] 99.8% | [14] 79.1% | [16] 15.6% | [17] 29.8% | [18] 26.6%

CCN1CCCC(Nc2cc(C)nc(/N=C(/N)Nc3ccc(Cl)c(Cl)c3)n2)C1 (stereo not given)
active: [1] -37.2% | [2] -46.9% | [3] -76.8% | [4] -17.5% | [5] -82.4% | [6] 7.05% | [7] -97.6% | [8] -80.7% | [9] -61.5% | [10] -87.8% | [11] -72.7% | [13] 1.64% | [14] -81.4% | [15] -88.6% | [16] -25.1% | [19] -40.6% | [20] -49.1% | [17] -16.4% | [18] -35.4%
inactive: [12] 31.4%

O=C(O)c1ccc2c(c1)C(=O)c1ccccc1C2=O
inactive: [1] 106% | [2] 108% | [3] 91.6% | [4] 104% | [5] 98.9% | [6] 96.5% | [7] 97.5% | [8] 94.9% | [9] 96.1% | [10] 111% | [11] 105% | [12] 102% | [13] 94.6% | [14] 87% | [15] 105% | [16] 103% | [19] 96.4% | [20] 71.8% | [17] 108% | [18] 94.4%

Nc1nc(N)c2cc(Sc3cccc(C(F)(F)F)c3)ccc2n1
inactive: [1] 24.3% | [2] 14.5% | [3] 42.7% | [4] 34.6% | [5] 19.2% | [6] 28.3% | [7] 21.4% | [8] 30.3% | [9] 17.4% | [10] 58.4% | [11] 68.5% | [12] 23.7% | [13] 26.5% | [14] 21.3% | [15] 43.5% | [16] 26.6% | [20] 54% | [17] 33.2% | [18] 14.3%

CN1CSC(=S)N(Cc2ccccc2)C1
inactive: [1] 84.8% | [2] 24.9% | [3] 98.1% | [4] 95.5% | [5] 100% | [6] 95.4% | [7] 96.8% | [8] 85.8% | [9] 11.3% | [10] 120% | [11] 73.3% | [12] 118% | [13] 99.9% | [14] 69.5% | [15] 28.6% | [16] 102% | [19] 80% | [20] 145% | [17] 59.3% | [18] 64.5%

c1ccc2sc(SSN3CC4CCC(CC4)C3)nc2c1
inactive: [1] 110% | [2] 114% | [3] 85.8% | [4] 105% | [5] 106% | [6] 100% | [7] 97.9% | [8] 90.5% | [9] 92.1% | [10] 132% | [11] 124% | [12] 106% | [13] 104% | [14] 55.1% | [15] 121% | [16] 98.3% | [20] 142% | [17] 111% | [18] 56.3%

Cc1cc(C)c([I+]c2c(C)cc(C)cc2C)c(C)c1
inactive: [1] 25.7% | [15] 12.7% | [20] 45%
active: [2] -10.5% | [3] -60% | [4] -78.3% | [5] -88.7% | [6] -16.7% | [7] -96.8% | [8] -92.6% | [9] -89.2% | [10] -61.4% | [11] -44.1% | [12] 4.01% | [13] -66.2% | [14] -20.4% | [16] -16.1% | [17] -29.5% | [18] -41.1%

CCCc1cc(=O)oc2c3c(c4c(c12)OC(C)(C)CC4)OC(C)[C@H](C)[C@@H]3O (stereo not given in full)
inactive: [1] 55.5% | [2] 58.8% | [3] 91.5% | [4] 94.4% | [5] 75.1% | [6] 42.7% | [7] 86.9% | [8] 68.9% | [9] 83.1% | [10] 93.1% | [11] 13.6% | [12] 90% | [13] 81% | [14] 34.9% | [15] 139% | [16] 66.1% | [19] 104% | [20] 63% | [17] 84.8% | [18] 54.9%

O=C(c1ccccc1)c1ccc(O)c2ncccc12
inactive: [1] 25.7% | [2] 96.1% | [3] 58.7% | [4] 38.4% | [5] 28.4% | [6] 32.2% | [7] 26.8% | [8] 33.9% | [9] 31.4% | [10] 68% | [11] 43% | [12] 51.1% | [13] 31.6% | [15] 83.1% | [16] 18.5% | [20] 53.1% | [17] 29.5% | [18] 21.2%
active: [14] 7.3% | [19] 8.47%

O=C(c1ccc(O)c(Br)c1)c1ccc(O)c(Br)c1
inactive: [1] 104% | [2] 114% | [3] 94.9% | [4] 94.3% | [5] 109% | [6] 101% | [7] 99.4% | [8] 97.1% | [9] 108% | [10] 110% | [11] 105% | [12] 112% | [13] 94.4% | [14] 98.5% | [15] 99.4% | [16] 102% | [19] 119% | [20] 93.9% | [17] 109%

O=C1C=CC(=O)N1c1ccc(O)cc1
inactive: [1] 102% | [2] 112% | [3] 98.1% | [4] 103% | [5] 99.9% | [6] 98.3% | [7] 102% | [8] 95.4% | [9] 99.8% | [10] 107% | [11] 107% | [12] 109% | [13] 104% | [14] 98.5% | [15] 103% | [16] 94.3% | [19] 107% | [20] 104% | [17] 81%

Oc1ccc2ccccc2c1N=Nc1nccs1
inactive: [1] 24% | [2] 34.7% | [3] 43.3% | [4] 74.2% | [6] 35.4% | [7] 74.7% | [10] 38.1% | [11] 153% | [13] 34.4% | [14] 59.3% | [16] 10.3% | [20] 136%
active: [5] 4.79% | [8] 0.0083% | [9] 5.25% | [12] -9.54% | [15] -14% | [19] -31.1% | [17] -7.19% | [18] -4.26%

Oc1ccc(Nc2ccc3ccccc3c2)cc1
active: [19] 8.98%
inactive: [1] 54.7% | [2] 95.8% | [3] 63.2% | [4] 75.5% | [5] 67.5% | [6] 39.2% | [7] 44.7% | [8] 18% | [9] 40.9% | [10] 90.3% | [11] 62.4% | [12] 79% | [13] 64.8% | [14] 10.6% | [15] 45.3% | [16] 18.5% | [20] 94.1% | [17] 49% | [18] 46.8%

CCOC(=O)c1[nH]c(C#N)c(C(=O)OCC)c1C
inactive: [1] 92.2% | [2] 103% | [3] 96.9% | [4] 106% | [5] 99.1% | [6] 102% | [7] 102% | [8] 91.2% | [9] 107% | [10] 112% | [11] 104% | [12] 93.3% | [13] 92.5% | [14] 90.2% | [15] 104% | [16] 101% | [19] 94.7% | [20] 96.7% | [17] 97.3%

S=C=Nc1ccc(N2CCOCC2)cc1
inactive: [1] 90.5% | [2] 86.3% | [3] 66.4% | [4] 91.8% | [5] 97.6% | [6] 90.1% | [7] 98.2% | [8] 82.1% | [9] 92.4% | [10] 92.5% | [11] 97.8% | [12] 91.7% | [13] 104% | [14] 84.5% | [15] 93.2% | [16] 96.1% | [19] 95.9% | [20] 96.5% | [17] 80.6% | [18] 92.5%

Cc1nn(CCO)c(C)c1N=[N+]([O-])c1c(C)nn(CCO)c1C
active: [1] -4.21% | [2] -14% | [14] -93.6% | [15] -46.9% | [16] -42.8% | [17] 1.91%
inactive: [3] 52.4% | [4] 98.2% | [5] 69.6% | [6] 76.6% | [7] 71.5% | [8] 61% | [9] 16% | [10] 83.2% | [11] 58.1% | [12] 23.4% | [13] 60% | [20] 105%

CC1C(c2ccccc2)OCCN1C(=S)Nc1ccc(S(=O)(=O)N2CCCCC2)cc1 (stereo not given)
inactive: [1] 97.2% | [2] 87.5% | [3] 100% | [4] 102% | [5] 93% | [6] 97.7% | [7] 88.7% | [8] 88.9% | [9] 58.9% | [10] 108% | [11] 104% | [12] 92.1% | [13] 96.1% | [14] 94.5% | [15] 116% | [16] 96.4% | [19] 36.4% | [20] 99.3% | [17] 81% | [18] 99.5%
